Results from PubChem BioAssay AID1159580 (chemical genetic matrix, 2015).
Among all 5,500 compounds or so, about 2,000 (36%) were called active. Roughly 18% stayed inconclusive and do not appear here. No stated cut-off is given here; in the data, active means normalized growth mostly below about 0.91 (no sharp cut-off); inconclusive means no clear call, values can overlap the other calls; inactive means mostly above about 0.92. The list shows a part of the results.

Assay: chemical genetic growth profiling, strain panel (AID 1159580);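 further: tested at 20 µM; growth read once vehicle control cultures reached saturation at 30 °C; 1 = growth at the plate median or of vehicle wells; lower values mean less growth of the strain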
Details: S. cerevisiae deletion strains, growth OD

Measured: normalized growth

COc1cc(O)c2c(=O)c(-c3ccc(O)cc3)coc2c1
active: locus YBR021W, strain FUR4, active compounds read low 0.832 | locus YDL134C, strain PPH21, active compounds read low 0.859 | locus YDL192W, strain arf1, active compounds read low 0.84 | locus YDR101C, strain arx1, active compounds read low 0.873 | locus YDR318W, strain mcm21, active compounds read low 0.886 | locus YDR502C, strain sam2, active compounds read low 0.842 | locus YER155C, strain BEM2, active compounds read low 0.891 | locus YER167W, strain BCK2, active compounds read low 0.853 | locus YGL086W, strain mad1, active compounds read low 0.881 | locus YGL248W, strain PDE1, active compounds read low 0.874 | locus YGR078C, strain PAC10, active compounds read low 0.835 | locus YGR135W, strain pre9, active compounds read low 0.817 | locus YGR252W, strain gcn5, active compounds read low 0.612 | locus YHR030C, strain SLT2, active compounds read low 0.916 | locus YHR129C, strain ARP1, active compounds read low 0.899 | locus YHR200W, strain rpn10, active compounds read low 0.894 | locus YIL066C, strain RNR3, active compounds read low 0.845 | locus YJL095W, strain BCK1, active compounds read low 0.73 | locus YJR043C, strain POL32, active compounds read low 0.771 | locus YJR075W, strain HOC1, active compounds read low 0.859 | locus YKR001C, strain vps1, active compounds read low 0.73 | locus YLR039C, strain RIC1, active compounds read low 0.58 | locus YLR262C, strain YPT6, active compounds read low 0.552 | locus YLR268W, strain sec22, active compounds read low 0.866 | locus YLR330W, strain CHS5, active compounds read low 0.872 | locus YLR342W, strain FKS1 (second series), active compounds read low 0.701 | locus YLR371W, strain rom2, active compounds read low 0.823 | locus YLR418C, strain cdc73, active compounds read low 0.61 | locus YML032C, strain rad52, active compounds read low 0.865 | locus YMR223W, strain ubp8, active compounds read low 0.862 | locus YMR263W, strain SAP30, active compounds read low 0.884 | locus YNL233W, strain BNI4, active compounds read low 0.809 | locus YNL298W, strain CLA4, active compounds read low 0.894 | locus YNL307C, strain MCK1, active compounds read low 0.816 | locus YOL006C, strain TOP1, active compounds read low 0.489 | locus YOL147C, strain pex11, active compounds read low 0.877 | locus YOR144C, strain elg1, active compounds read low 0.918 | locus YOR184W, strain ser1, active compounds read low 0.756 | strain wtn01, active compounds read low 0.841
inactive: locus YBR229C, strain ROT2, active compounds read low 0.973 | locus YCL029C, strain bik1, active compounds read low 0.952 | locus YDL035C, strain GPR1, active compounds read low 0.89 | locus YDL074C, strain BRE1, active compounds read low 0.782 | locus YDL101C, strain DUN1, active compounds read low 0.942 | locus YDL185W, strain tfp1, active compounds read low 0.972 | locus YDR162C, strain NBP2, active compounds read low 0.853 | locus YDR388W, active compounds read low 0.943 | locus YEL061C, strain CIN8, active compounds read low 0.93 | locus YER110C, active compounds read low 0.944 | locus YGL078C, strain dbp3, active compounds read low 0.935 | locus YHR079C, strain IRE1 (second series), active compounds read low 0.947 | locus YHR094C, strain hxt1, active compounds read low 0.959 | locus YIL073C, strain SPO22, active compounds read low 0.818 | locus YIL125W, strain kgd1, active compounds read low 0.964 | locus YIR030C, strain dcg1, active compounds read low 0.938 | locus YJL134W, strain LCB3, active compounds read low 0.984 | locus YJL168C, strain set2, active compounds read low 0.947 | locus YJL187C, strain SWE1 (second series), active compounds read low 0.894 | locus YKL009W, strain mrt4, active compounds read low 0.88 | locus YKL068W, active compounds read low 0.969 | locus YKL085W, strain MDH1 (second series), active compounds read low 0.948 | locus YKL085W, strain MDH1, active compounds read low 0.948 | locus YKL190W, strain CNB1, active compounds read low 0.961 | locus YLR058C, strain SHM2, active compounds read low 0.913 | locus YLR102C, strain apc9, active compounds read low 0.946 | locus YML016C, strain PPZ1, active compounds read low 0.947 | locus YML124C, strain tub3, active compounds read low 0.942 | locus YMR078C, strain ctf18, active compounds read low 0.954 | locus YMR307W, strain GAS1, active compounds read low 0.642 | locus YNL067W, strain RPL9B, active compounds read low 0.891 | locus YNL128W, strain TEP1, active compounds read low 0.96 | locus YNL153C, strain GIM3, active compounds read low 0.941 | locus YNL250W, strain rad50, active compounds read low 0.957 | locus YNL271C, strain bni1, active compounds read low 0.94 | locus YNR052C, strain pop2, active compounds read low 0.919 | locus YOL012C, strain htz1 1.29 | locus YOR061W, strain CKA2, active compounds read low 0.936 | locus YOR069W, strain VPS5, active compounds read low 0.94 | locus YOR136W, strain idh2, active compounds read low 0.946 | locus YOR316C, strain cot1, active compounds read low 0.945 | locus YPL055C, strain LGE1, active compounds read low 0.791 | locus YPL241C, strain CIN2, active compounds read low 0.97 | locus YPR119W, strain clb2, active compounds read low 0.962 | locus YPR141C, strain kar3, active compounds read low 0.967 | locus YPR163C, strain tif3, active compounds read low 0.93 | locus YPR167C, strain met16, active compounds read low 0.942
